Data on eight compounds can be found in PubChem BioAssay (NCATS).

Inconclusive results are not listed. Calls of active or inactive are those of the source. The call rests on the fitted dose curve; in most records, active means well fitted curve in the direction sought with a large enough effect; inconclusive means small, poorly fitted or top-dose-only effect, or another doubt; inactive means no such curve, though single readings can be large; an effect the other way counts as inactive or inconclusive.

A short description of test [1]: qHTS of pediatric cancer cell lines to identify multiple opportunities for drug repurposing: Primary screen for control Hh wild type fibroblast cells (AID 1347106). Further: nearly all actives have a fitted effect of over 55% in size. Further: potency means the concentration at half of the fitted maximal effect. In a few lines:
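Cells (500-1,000/well) in growth media were settled 5 h at 37 degrees C, then given compounds for 48 h. Viability was read as CellTiter-Glo luminescence. Primary runs used MIPE at 11 points (0.78 nM-46 µM) and NPC at 8 points (0.59 nM-46 µM); follow-ups used 11 points.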
On the technique in general: In qHTS, concentration-response curves come from the screen itself.

Test [2] in a line: qHTS of pediatric cancer cell lines to identify multiple opportunities for drug repurposing: Primary screen for Rh30 cells (AID 1347107). Further: nearly all actives have a fitted effect of over 75% in size. Further: potency means the concentration at half of the fitted maximal effect. The essentials: (§1)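 Cells (500-1,000/well) rested 5 h, then received compounds for 48 h; metabolically active cells were measured by CellTiter-Glo luminescence. Final concentrations spanned up to 46 µM (MIPE, 11-point) or 0.59 nM-46 µM (NPC, 8-point) in primary screens, 11-point in follow-ups.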

Test [3] can be described thus: qHTS of pediatric cancer cell lines to identify multiple opportunities for drug repurposing: Primary screen for Rh41 cells (AID 1347108). Further: potency means the concentration at half of the fitted maximal effect; nearly all actives have a fitted effect of over 70% in size. In a few lines: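 Readout: CellTiter-Glo luminescence, 48 h treatment. Controls DMSO (neutral) and bortezomib 2.3 µM final (positive). Potency and efficacy taken from primary-screen concentration-response curves.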
Test [4] can be described thus: qHTS of pediatric cancer cell lines to identify multiple opportunities for drug repurposing: Confirmatory screen for A673 cells (AID 1347110).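 Further: cells exposed to compound for 48 h before the viability read; nearly all actives have a fitted effect of over 65% in size.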 Further: potency means the concentration at half of the fitted maximal effect. The essentials:
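Cells plated at 500-1,000/well were treated five hours later with multi-point dilutions up to 46 µM final. After two days, CellTiter-Glo was added and luminescence read.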

A short description of test [5]: qHTS of pediatric cancer cell lines to identify multiple opportunities for drug repurposing: Confirmatory screen for SK-N-MC cells (AID 1347111).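 Further: cells exposed to compound for 48 h before the readout; nearly all actives have a fitted effect of over 70% in size.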 Further: potency means the concentration at half of the fitted maximal effect. In a few lines:
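Seed 500-1,000 cells/well; rest 5 h at 37 degrees C. Pin-transfer compounds, 11-point titration. Incubate 48 h. Add CellTiter-Glo, 15 min RT, read luminescence.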

Test [6] in a line: qHTS of pediatric cancer cell lines to identify multiple opportunities for drug repurposing: Confirmatory screen for BT-12 cells (AID 1347112). Further: nearly all actives have a fitted effect of over 55% in size. Further: potency means the concentration at half of the fitted maximal effect. In a few lines: as §1
A short description of test [7]: qHTS of pediatric cancer cell lines to identify multiple opportunities for drug repurposing: Confirmatory screen for DAOY cells (AID 1347114). Further: nearly all actives have a fitted effect of over 65% in size. Further: potency means the concentration at half of the fitted maximal effect. The essentials: (§2)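 Viability measured as metabolically active cells via CellTiter-Glo luminescence following 48 hours of compound exposure, 11-point dilutions in confirmatory testing. 500-1,000 cells/well plated 5 hours before dosing; controls were DMSO and 2.3 µM bortezomib.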

Test [8] is described as follows: qHTS of pediatric cancer cell lines to identify multiple opportunities for drug repurposing: Confirmatory screen for SJ-GBM2 cells (AID 1347116). Further: potency means the concentration at half of the fitted maximal effect; nearly all actives have a fitted effect of over 60% in size. In a few lines:
as §2

The nature of test [9]: qHTS of pediatric cancer cell lines to identify multiple opportunities for drug repurposing: Confirmatory screen for TC32 cells (AID 1347118).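 Further: cells exposed to compound for 48 h before the read; nearly all actives have a fitted effect of over 65% in size.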 Further: potency means the concentration at half of the fitted maximal effect. In a few lines:
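qHTS, TC32, 48 h drug treatment, CellTiter-Glo luminescence as a proxy for metabolically active cells; primary top concentration 46 µM (MIPE 11-pt, NPC 8-pt); confirmatory 11-pt.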

Test [10] can be described thus: qHTS of pediatric cancer cell lines to identify multiple opportunities for drug repurposing: Confirmatory screen for U-2 OS cells (AID 1347122). Further: nearly all actives have a fitted effect of over 65% in size. Further: potency means the concentration at half of the fitted maximal effect. In a few lines: as §1
Test [11] can be described thus: qHTS of pediatric cancer cell lines to identify multiple opportunities for drug repurposing: Confirmatory screen for Rh41 cells (AID 1347123).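 Further: potency means the concentration at half of the fitted maximal effect; 48 h compound exposure; nearly all actives have a fitted effect of over 60% in size.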 The essentials:
as §1

The nature of test [12]: qHTS of pediatric cancer cell lines to identify multiple opportunities for drug repurposing: Confirmatory screen for RD cells (AID 1347124). Further: potency means the concentration at half of the fitted maximal effect. In a few lines: as §1
A short description of test [13]: qHTS of pediatric cancer cell lines to identify multiple opportunities for drug repurposing: Confirmatory screen for Rh18 cells (AID 1347125). Further: nearly all actives have a fitted effect of over 55% in size. Further: potency means the concentration at half of the fitted maximal effect. The essentials:
as §1

Test [14] in a line: qHTS of pediatric cancer cell lines to identify multiple opportunities for drug repurposing: Confirmatory screen for NB1643 cells (AID 1347109). Further: potency means the concentration at half of the fitted maximal effect; nearly all actives have a fitted effect of over 45% in size. In a few lines:
as §1

Test [15] can be described thus: qHTS of pediatric cancer cell lines to identify multiple opportunities for drug repurposing: Confirmatory screen for LAN-5 cells (AID 1347113). Further: nearly all actives have a fitted effect of over 65% in size. Further: potency means the concentration at half of the fitted maximal effect. In a few lines: as §1
Test [16] in a line: qHTS of pediatric cancer cell lines to identify multiple opportunities for drug repurposing: Confirmatory screen for NB-EBc1 cells (AID 1347115).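 Further: cells exposed to compound for 48 h before the viability read; nearly all actives have a fitted effect of over 45% in size.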 Further: potency means the concentration at half of the fitted maximal effect. The essentials:
as §1

The nature of test [17]: qHTS of pediatric cancer cell lines to identify multiple opportunities for drug repurposing: Confirmatory screen for BT-37 cells (AID 1347117). Further: nearly all actives have a fitted effect of over 55% in size. Further: potency means the concentration at half of the fitted maximal effect. The essentials:
as §1

The nature of test [18]: qHTS of pediatric cancer cell lines to identify multiple opportunities for drug repurposing: Confirmatory screen for MG 63 (6-TG R) cells (AID 1347119). Further: nearly all actives have a fitted effect of over 55% in size. Further: potency means the concentration at half of the fitted maximal effect. In a few lines: as §1
Test [19] in a line: qHTS of pediatric cancer cell lines to identify multiple opportunities for drug repurposing: Confirmatory screen for control Hh wild type fibroblast cells (AID 1347121). Further: nearly all actives have a fitted effect of over 70% in size. The essentials: as §1
Test [20] in a line: qHTS of pediatric cancer cell lines to identify multiple opportunities for drug repurposing: Confirmatory screen for Rh30 cells (AID 1347126). Further: nearly all actives have a fitted effect of over 55% in size. Further: potency means the concentration at half of the fitted maximal effect. In a few lines: as §1

Take `CC(C)C[C@H](NC(=O)CNC(=O)c1cc(Cl)ccc1Cl)B(O)O`: the Potency in test [1] is 1050 nM (active); in test [2] it was 1870 nM (active); in test [3], 469 nM (active); in test [4], 465 nM (active); in [6], 465 nM (active); in [7], 185 nM (active). Besides, the Potency in [8] was 185 nM (active); in test [10], 928 nM (active); in test [11] it was 165 nM (active); in test [12], 465 nM (active); in test [13], 369 nM (active). Also, the Potency result in test [5] and in test [9] was “inactive” in each case.

As for `CNC(=O)CN1CCC(Oc2cc3c(Nc4cccc(Cl)c4F)ncnc3cc2OC)CC1`, the Potency entry in test [1], in test [4], in test [6], in test [7], in test [18] and in test [19] was “inactive” throughout. Moreover, the Potency in test [3] was 46.9 nM (active); in [14], 1040 nM (active); in [5] it was 1470 nM (active); in test [15], 1170 nM (active); in test [16] it was 4650 nM (active); in [17], 928 nM (active). The Potency in test [9] was 1040 nM (active); in test [13], 5850 nM (active); in [20] it was 10400 nM (active).

For the compound `c1ccc2c(CCNc3ccc(Nc4ccncc4)cc3)c[nH]c2c1`, the Potency result in [1] was “inactive”. For the same compound, the Potency in [3] is 18700 nM (active).

As for `Cc1c(C)n(Cc2ccc(-c3ccccc3C(=O)O)cc2)c2ccc(C(=O)N[C@@H](C)c3ccc([N+](=O)[O-])cc3)cc12`, the Potency result in test [1], in test [2], in [5], in test [6], in test [15] and in test [7] was “inactive” each time. In addition, the Potency result in test [16], in test [17], in test [9], in test [18], in test [19] and in test [10] was “inactive” throughout. In addition, the Potency result in test [12], in test [13] and in [20] was “inactive” throughout. For the same compound, the Potency in [11] is 9270 nM (active).

Take `C=C1C(=CC=C2CCC[C@]3(C)[C@@H]([C@H](C)C=C[C@H](C)C(C)C)CC[C@@H]23)C[C@@H](O)C[C@@H]1O`: the Potency result in test [1], in [19] and in [13] was “inactive” in each case. For the same compound, the Potency is 3720 nM (active) in [2]; 935 nM (active) in test [3]; 20800 nM (active) in test [7]; 23300 nM (active) in [9]; 2930 nM (active) in [18].

With `Cc1cc(Nc2cc(N3CCN(C)CC3)nc(Sc3ccc(NC(=O)C4CC4)cc3)n2)n[nH]1`, the Potency result in [1] and in test [19] was “inactive” throughout. Moreover, the Potency in test [2] is 18700 nM (active); in test [3] it was 11800 nM (active); in test [4], 13100 nM (active); in test [5], 131 nM (active); in test [7], 5220 nM (active); in [9], 92.8 nM (active). Further, the Potency was 2610 nM (active) in test [18], 9270 nM (active) in test [10], 9270 nM (active) in test [11] and 5850 nM (active) in test [20].

On to `Nc1ccccc1NC(=O)c1ccc(CNC(=O)OCc2cccnc2)cc1`, for which the Potency was 20900 nM (active) in test [1]; 18700 nM (active) in test [2]; 3720 nM (active) in [3]; 13500 nM (active) in test [4]; 302 nM (active) in [5]; 2690 nM (active) in [15]. The Potency was 1910 nM (active) in test [7]; 30200 nM (active) in [16]; 13500 nM (active) in test [8]; 3020 nM (active) in [17]; 3020 nM (active) in test [9]; 2400 nM (active) in [18]. Further, the Potency in test [10] is 135 nM (active); in [11], 2400 nM (active); in test [12], 13500 nM (active); in [13], 7590 nM (active); in test [20], 19100 nM (active).

For the compound `CC(C)[C@H](C(=O)Nc1ccc(C(=O)NO)cc1)c1ccccc1`, the Potency was 16600 nM (active) in test [1]; 1180 nM (active) in test [3]; 1040 nM (active) in test [4]; 465 nM (active) in [5]; 9270 nM (active) in test [6]; 827 nM (active) in test [15]. Further, the Potency was 2330 nM (active) in [7]; 928 nM (active) in [16]; 1470 nM (active) in test [8]; 1040 nM (active) in test [17]; 737 nM (active) in [9]; 657 nM (active) in test [18]. For the same compound, the Potency was 657 nM (active) in test [10]; 1170 nM (active) in [11]; 1650 nM (active) in test [12]; 827 nM (active) in [13]; 2330 nM (active) in test [20].
